Laboratory results taken from the supplement of paper PMC10849652.
Of roughly 8,800 targets only a part is listed; those with a hit were picked by preference. About 0.5% of all pairs of compound and target were hits.

What follows are targets tested with CCCS(=O)(=O)Nc1ccc(F)c(C(=O)c2c[nH]c3ncc(-c4ccc(Cl)cc4)cc23)c1F [vemurafenib] (assay: log2 fold change, soluble protein after heating vs DMSO (PISA); higher = thermal stabilisation; K562 lysate, 10 uM; active = over 0.2 and 3.5 SD of the protein, either way, in both replicates (recomputed)).
Procedure, shortened: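 The values are log-two fold changes in thermal stability compared with solvent controls and come from duplicates. They were obtained by TMTpro 16plex LC-MS/MS, with channel sums equalised, on the supernatant after 21,000xg for 90 min. That supernatant came from crude K562 extract at 1 mg/mL protein treated with 10 μM compound for 30 min, heated for 3 min across 48°C-58°C, pooled and brought to 0.5% NP-40 at 4°C.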

Sequence of UniProt Q9BPX3 (Q9BPX3 whole entry, looked up): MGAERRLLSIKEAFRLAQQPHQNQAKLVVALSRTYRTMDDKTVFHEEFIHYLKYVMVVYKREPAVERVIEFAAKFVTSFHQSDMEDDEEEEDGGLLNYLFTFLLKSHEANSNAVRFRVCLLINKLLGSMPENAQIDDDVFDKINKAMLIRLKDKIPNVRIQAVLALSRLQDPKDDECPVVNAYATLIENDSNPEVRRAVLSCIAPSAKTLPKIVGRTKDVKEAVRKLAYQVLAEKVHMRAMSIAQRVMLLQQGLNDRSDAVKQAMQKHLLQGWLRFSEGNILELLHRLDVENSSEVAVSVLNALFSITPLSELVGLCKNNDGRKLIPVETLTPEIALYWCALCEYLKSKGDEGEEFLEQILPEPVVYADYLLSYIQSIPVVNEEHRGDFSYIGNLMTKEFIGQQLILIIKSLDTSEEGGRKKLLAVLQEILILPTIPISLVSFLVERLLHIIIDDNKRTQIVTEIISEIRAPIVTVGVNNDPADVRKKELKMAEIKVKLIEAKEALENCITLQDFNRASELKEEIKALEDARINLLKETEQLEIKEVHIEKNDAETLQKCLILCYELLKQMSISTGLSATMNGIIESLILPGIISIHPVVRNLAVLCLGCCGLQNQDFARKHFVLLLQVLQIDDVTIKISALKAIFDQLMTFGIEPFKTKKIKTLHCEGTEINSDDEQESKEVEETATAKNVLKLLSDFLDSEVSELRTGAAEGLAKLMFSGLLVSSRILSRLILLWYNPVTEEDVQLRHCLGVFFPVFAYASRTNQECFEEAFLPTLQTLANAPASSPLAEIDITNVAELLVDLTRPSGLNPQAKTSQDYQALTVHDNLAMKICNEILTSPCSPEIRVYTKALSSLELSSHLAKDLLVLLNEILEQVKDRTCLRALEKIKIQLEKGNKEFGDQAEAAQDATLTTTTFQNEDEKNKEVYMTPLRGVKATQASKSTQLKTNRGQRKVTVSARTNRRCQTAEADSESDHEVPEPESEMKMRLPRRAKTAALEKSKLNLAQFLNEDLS
Sequence of UniProt Q9Y6R0 (Q9Y6R0 whole entry, looked up): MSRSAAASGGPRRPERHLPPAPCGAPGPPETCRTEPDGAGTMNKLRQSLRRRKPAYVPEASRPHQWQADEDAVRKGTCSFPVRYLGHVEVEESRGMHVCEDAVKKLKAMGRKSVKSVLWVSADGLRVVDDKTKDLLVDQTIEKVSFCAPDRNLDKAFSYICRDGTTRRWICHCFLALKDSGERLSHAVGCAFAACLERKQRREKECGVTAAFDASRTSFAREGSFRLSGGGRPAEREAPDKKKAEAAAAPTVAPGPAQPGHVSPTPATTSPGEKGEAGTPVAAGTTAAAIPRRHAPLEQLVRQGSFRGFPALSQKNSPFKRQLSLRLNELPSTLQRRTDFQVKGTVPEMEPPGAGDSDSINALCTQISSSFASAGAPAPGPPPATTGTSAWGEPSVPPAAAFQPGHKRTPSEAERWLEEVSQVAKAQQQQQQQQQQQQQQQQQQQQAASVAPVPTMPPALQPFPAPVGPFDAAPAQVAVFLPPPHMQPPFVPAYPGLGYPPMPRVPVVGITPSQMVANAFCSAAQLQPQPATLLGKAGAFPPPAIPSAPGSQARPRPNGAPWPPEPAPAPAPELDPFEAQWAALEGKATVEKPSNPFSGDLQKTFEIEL
Sequence of UniProt Q8TAT6 (Q8TAT6 whole entry, looked up): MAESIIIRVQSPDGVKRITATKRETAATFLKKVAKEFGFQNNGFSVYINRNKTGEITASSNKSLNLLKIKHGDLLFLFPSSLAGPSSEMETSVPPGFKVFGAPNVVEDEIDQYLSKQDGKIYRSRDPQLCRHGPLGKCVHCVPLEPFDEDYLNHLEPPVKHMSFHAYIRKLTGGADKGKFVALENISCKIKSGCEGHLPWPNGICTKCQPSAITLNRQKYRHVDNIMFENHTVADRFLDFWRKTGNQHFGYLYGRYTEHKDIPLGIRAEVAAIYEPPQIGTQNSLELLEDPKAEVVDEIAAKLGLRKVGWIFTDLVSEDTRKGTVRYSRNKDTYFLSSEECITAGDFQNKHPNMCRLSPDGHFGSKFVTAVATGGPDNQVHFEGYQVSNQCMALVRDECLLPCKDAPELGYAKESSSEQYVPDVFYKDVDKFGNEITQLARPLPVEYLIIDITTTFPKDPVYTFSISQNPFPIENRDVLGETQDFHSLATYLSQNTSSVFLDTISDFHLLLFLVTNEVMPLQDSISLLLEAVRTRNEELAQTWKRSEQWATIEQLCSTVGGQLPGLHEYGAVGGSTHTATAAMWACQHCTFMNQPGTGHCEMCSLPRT
Sequence of UniProt Q8IXH7 (Q8IXH7 whole entry, looked up): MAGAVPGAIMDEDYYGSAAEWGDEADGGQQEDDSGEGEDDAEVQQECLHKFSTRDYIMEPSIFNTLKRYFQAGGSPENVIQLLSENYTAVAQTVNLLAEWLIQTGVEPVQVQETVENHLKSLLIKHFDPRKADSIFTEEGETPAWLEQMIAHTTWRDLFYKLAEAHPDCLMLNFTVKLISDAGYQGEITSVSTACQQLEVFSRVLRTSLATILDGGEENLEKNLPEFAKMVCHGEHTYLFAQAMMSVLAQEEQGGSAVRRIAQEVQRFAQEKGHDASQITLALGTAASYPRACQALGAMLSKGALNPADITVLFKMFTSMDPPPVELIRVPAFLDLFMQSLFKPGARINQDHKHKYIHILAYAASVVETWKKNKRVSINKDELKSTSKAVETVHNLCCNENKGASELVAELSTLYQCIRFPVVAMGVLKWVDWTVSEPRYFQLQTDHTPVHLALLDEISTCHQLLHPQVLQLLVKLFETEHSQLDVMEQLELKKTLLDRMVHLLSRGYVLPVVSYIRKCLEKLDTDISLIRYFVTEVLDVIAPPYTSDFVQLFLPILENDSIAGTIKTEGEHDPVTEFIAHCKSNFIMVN
Sequence of UniProt O60313 (O60313 whole entry, looked up): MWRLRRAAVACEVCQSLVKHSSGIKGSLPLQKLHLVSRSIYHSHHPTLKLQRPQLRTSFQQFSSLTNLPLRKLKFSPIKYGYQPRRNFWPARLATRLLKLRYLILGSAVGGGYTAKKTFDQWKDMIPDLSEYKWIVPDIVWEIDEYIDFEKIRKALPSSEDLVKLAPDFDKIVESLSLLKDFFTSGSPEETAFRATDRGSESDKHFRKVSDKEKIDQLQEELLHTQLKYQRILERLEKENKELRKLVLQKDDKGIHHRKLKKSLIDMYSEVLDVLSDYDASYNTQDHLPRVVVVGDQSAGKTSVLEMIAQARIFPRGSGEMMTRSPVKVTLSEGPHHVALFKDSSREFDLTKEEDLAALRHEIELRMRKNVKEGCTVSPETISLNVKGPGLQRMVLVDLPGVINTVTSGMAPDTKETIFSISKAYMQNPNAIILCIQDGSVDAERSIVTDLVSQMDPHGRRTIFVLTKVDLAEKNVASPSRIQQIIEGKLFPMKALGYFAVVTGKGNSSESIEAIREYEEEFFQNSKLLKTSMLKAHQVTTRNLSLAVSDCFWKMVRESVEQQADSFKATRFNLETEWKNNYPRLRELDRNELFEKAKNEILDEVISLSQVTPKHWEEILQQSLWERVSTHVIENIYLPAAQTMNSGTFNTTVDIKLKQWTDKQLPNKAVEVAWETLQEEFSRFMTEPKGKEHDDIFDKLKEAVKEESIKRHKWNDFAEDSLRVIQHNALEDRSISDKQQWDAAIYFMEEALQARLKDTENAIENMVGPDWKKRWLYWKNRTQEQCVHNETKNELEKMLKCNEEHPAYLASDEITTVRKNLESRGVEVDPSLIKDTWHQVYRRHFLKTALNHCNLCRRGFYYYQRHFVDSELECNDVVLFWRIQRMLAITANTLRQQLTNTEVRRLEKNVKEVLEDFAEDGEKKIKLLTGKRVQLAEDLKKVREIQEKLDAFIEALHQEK
Sequence of UniProt P00480 (P00480 whole entry, looked up): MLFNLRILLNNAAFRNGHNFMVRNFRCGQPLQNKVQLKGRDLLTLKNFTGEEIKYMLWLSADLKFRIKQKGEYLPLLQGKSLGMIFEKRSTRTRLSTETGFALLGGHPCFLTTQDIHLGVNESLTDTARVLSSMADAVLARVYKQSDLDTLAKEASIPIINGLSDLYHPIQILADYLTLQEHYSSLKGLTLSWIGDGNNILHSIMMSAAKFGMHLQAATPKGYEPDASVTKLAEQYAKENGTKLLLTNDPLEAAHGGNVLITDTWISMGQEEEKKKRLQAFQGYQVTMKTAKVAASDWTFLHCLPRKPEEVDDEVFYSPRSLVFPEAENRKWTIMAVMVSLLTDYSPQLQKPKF
Sequence of UniProt Q15843 (Q15843 whole entry, looked up): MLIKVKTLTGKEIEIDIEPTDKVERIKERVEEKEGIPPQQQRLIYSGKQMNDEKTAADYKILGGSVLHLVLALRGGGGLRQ
Sequence of UniProt Q9NVE7 (Q9NVE7 whole entry, looked up): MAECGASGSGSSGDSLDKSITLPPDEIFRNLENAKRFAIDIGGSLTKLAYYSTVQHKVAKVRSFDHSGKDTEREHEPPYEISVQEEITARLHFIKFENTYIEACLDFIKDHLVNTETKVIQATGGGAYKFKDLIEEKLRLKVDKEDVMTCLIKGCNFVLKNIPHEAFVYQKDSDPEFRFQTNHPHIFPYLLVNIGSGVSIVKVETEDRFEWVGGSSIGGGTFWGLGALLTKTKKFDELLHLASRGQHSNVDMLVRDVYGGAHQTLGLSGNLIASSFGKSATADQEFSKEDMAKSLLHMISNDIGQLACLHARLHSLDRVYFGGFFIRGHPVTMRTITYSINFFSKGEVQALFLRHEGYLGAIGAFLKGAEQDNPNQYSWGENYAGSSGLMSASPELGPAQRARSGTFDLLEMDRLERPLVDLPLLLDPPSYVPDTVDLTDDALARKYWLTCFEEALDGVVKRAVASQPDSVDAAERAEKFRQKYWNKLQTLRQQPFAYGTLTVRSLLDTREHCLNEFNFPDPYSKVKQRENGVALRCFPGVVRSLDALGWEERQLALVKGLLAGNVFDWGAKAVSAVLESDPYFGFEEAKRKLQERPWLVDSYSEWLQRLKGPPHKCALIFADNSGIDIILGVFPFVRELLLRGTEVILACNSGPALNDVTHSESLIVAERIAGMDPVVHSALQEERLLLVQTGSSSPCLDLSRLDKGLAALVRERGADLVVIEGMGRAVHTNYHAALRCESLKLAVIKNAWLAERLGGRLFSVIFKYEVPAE

log2 fold change, inactive:
NUMBL (UniProt Q9Y6R0) -0.06, OPA1 isoform 2 (UniProt O60313) 0.022, MTHFD1L (UniProt B7ZM99) 0.01, PARD3 (UniProt Q8TEW0) 0.145, NACC1 (UniProt Q96RE7) -0.039, NEDD8 (UniProt Q15843) 0.063, PANK4 (UniProt Q9NVE7) 0.026, NAA35 (UniProt Q5VZE5) 0, OGFR (UniProt Q9NZT2) -0.033, MTMR6 (UniProt Q9Y217) 0.038, OTC (UniProt P00480) 0.072, NELFCD (UniProt Q8IXH7) 0.014, NFATC2IP (UniProt Q8NCF5) -0.024, NUDT4 isoform 2 (UniProt Q9NZJ9) 0.009, NADK2 (UniProt Q4G0N4) 0.024, NUP98 (UniProt P52948) 0.001, NR3C1 isoform 3 (UniProt P04150) -0.138, PAXBP1 (UniProt Q9Y5B6) 0.072, NCAPD3 (UniProt P42695) -0.032, NPLOC4 isoform 2 (UniProt Q8TAT6) -0.011, N4BP2 (UniProt Q86UW6) -0.001, NCAPD2 (UniProt Q15021) 0.025, NCAPG (UniProt Q9BPX3) -0.013
